Results from PubChem BioAssay AID1159580 (chemical genetic matrix, 2015).
The campaign covered roughly 5,500 compounds. About 2,000 (36%) were called active. About 18% were inconclusive and are not listed. Cut-off read from the data, not from the text of the source: active = normalized growth mostly below about 0.91 (no sharp cut-off); inconclusive = no clear call, values can overlap the other calls; inactive = mostly above about 0.92. The list shows a part of the results.

Assay: chemical genetic growth profiling, strain panel (AID 1159580);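 note: tested at 20 µM; growth read once vehicle control cultures reached saturation at 30 °C; 1 = growth at the plate median or of vehicle wells; lower values mean less growth of the strain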
Settings: S. cerevisiae deletion strains, growth OD

Measured: normalized growth

O=C(NC(=O)c1c(F)cccc1F)Nc1ccc(Cl)cc1
inactive: locus YAL021C, strain ccr4, active compounds read low 1.03 | locus YAL026C, strain drs2, active compounds read low 1.01 | locus YAL030W, strain snc1, active compounds read low 1.02 | locus YBL061C, strain skt5, active compounds read low 1.01 | locus YBR009C, strain hhf1, active compounds read low 1.02 | locus YBR023C, strain chs3, active compounds read low 1.02 | locus YBR171W, strain sec66, active compounds read low 1.03 | locus YBR231C, strain swc5, active compounds read low 1.04 | locus YBR279W, strain paf1, active compounds read low 1.01 | locus YCL011C, strain gbp2, active compounds read low 1 | locus YCL016C, strain dcc1, active compounds read low 1.02 | locus YCL061C, strain MRC1, active compounds read low 1.01 | locus YCL069W, strain vba3, active compounds read low 0.996 | locus YCR088W, strain abp1, active compounds read low 1 | locus YDL005C, strain med2, active compounds read low 1.05 | locus YDL040C, strain nat1, active compounds read low 1.03 | locus YDR001C, strain nth1, active compounds read low 1.02 | locus YDR069C, strain doa4, active compounds read low 1.03 | locus YDR137W, strain rgp1, active compounds read low 1.01 | locus YDR159W, strain sac3, active compounds read low 1.04 | locus YDR195W, strain ref2 1.11 | locus YDR297W, strain sur2, active compounds read low 1.03 | locus YDR334W, strain swr1, active compounds read low 1.01 | locus YDR335W, strain msn5, active compounds read low 1.03 | locus YDR392W, strain spt3, active compounds read low 0.955 | locus YEL003W, strain gim4, active compounds read low 1.03 | locus YEL037C, strain rad23, active compounds read low 1.01 | locus YEL061C, strain CIN8 (second series), active compounds read low 1.01 | locus YER015W, strain faa2, active compounds read low 1.02 | locus YER016W, strain bim1, active compounds read low 1.03 | locus YER111C, strain swi4, active compounds read low 1.01 | locus YER155C, strain BEM2 (second series), active compounds read low 1.02 | locus YFR010W, strain ubp6, active compounds read low 1.01 | locus YGL167C, strain pmr1, active compounds read low 1.02 | locus YGL173C, strain kem1, active compounds read low 1.01 | locus YGL227W, strain vid30, active compounds read low 1.03 | locus YGL240W, strain doc1, active compounds read low 1.02 | locus YGL253W, strain hxk2, active compounds read low 1.01 | locus YHR013C, strain ard1, active compounds read low 1.03 | locus YHR027C, strain rpn1, active compounds read low 1.02 | locus YHR030C, strain SLT2, active compounds read low 1.06 | locus YHR079C, strain IRE1, active compounds read low 1.04 | locus YHR142W, strain chs7, active compounds read low 1.01 | locus YJL092W, strain hpr5, active compounds read low 1.02 | locus YJL095W, strain BCK1 (second series), active compounds read low 1.01 | locus YJL095W, strain BCK1, active compounds read low 1.03 | locus YJL115W, strain asf1, active compounds read low 1.04 | locus YJL129C, strain trk1, active compounds read low 1.02 | locus YJL154C, strain vps35, active compounds read low 1.01 | locus YJL164C, strain tpk1, active compounds read low 1 | locus YJL166W, strain qcr8, active compounds read low 1.02 | locus YJL187C, strain SWE1, active compounds read low 1.03 | locus YJR066W, strain TOR1, active compounds read low 0.956 | locus YKL160W, strain elf1, active compounds read low 1 | locus YKR026C, strain gcn3, active compounds read low 1.01 | locus YKR091W, strain srl3, active compounds read low 1.01 | locus YLL001W, strain dnm1, active compounds read low 0.996 | locus YLL026W, active compounds read low 1.02 | locus YLL041C, strain sdh2, active compounds read low 1.01 | locus YLR027C, strain aat2, active compounds read low 1.02 | locus YLR113W, strain HOG1, active compounds read low 1.04 | locus YLR221C, strain rsa3, active compounds read low 0.994 | locus YLR258W, strain gsy2, active compounds read low 1.02 | locus YLR262C, strain YPT6 (second series), active compounds read low 0.974 | locus YLR320W, strain mms22, active compounds read low 0.988 | locus YLR342W, strain FKS1, active compounds read low 1.02 | locus YLR357W, strain rsc2, active compounds read low 1.06 | locus YLR370C, strain arc18, active compounds read low 1.02 | locus YLR384C, strain iki3, active compounds read low 1.03 | locus YML120C, strain ndi1, active compounds read low 1 | locus YMR058W, strain fet3, active compounds read low 1.02 | locus YMR125W, strain sto1, active compounds read low 1.01 | locus YMR129W, active compounds read low 1.02 | locus YMR205C, strain PFK2, active compounds read low 1.04 | locus YMR231W, strain pep5, active compounds read low 1.03 | locus YNL071W, strain lat1, active compounds read low 1 | locus YNL183C, strain NPR1, active compounds read low 0.954 | locus YNL209W, strain ssb2, active compounds read low 1.02 | locus YNL248C, strain rpa49, active compounds read low 1 | locus YNL322C, strain KRE1 (second series), active compounds read low 1.02 | locus YNR049C, strain mso1, active compounds read low 1.02 | locus YOR001W, strain rrp6, active compounds read low 1.01 | locus YOR070C, strain gyp1, active compounds read low 1.02 | locus YOR080W, strain dia2, active compounds read low 1.03 | locus YOR083W, strain WHI5, active compounds read low 0.968 | locus YOR106W, strain vam3, active compounds read low 1.01 | locus YOR231W, strain MKK1, active compounds read low 1.03 | locus YOR265W, strain rbl2, active compounds read low 1.02 | locus YOR270C, strain vph1, active compounds read low 0.932 | locus YOR290C, strain snf2, active compounds read low 1.01 | locus YPL051W, strain arl3, active compounds read low 1.01 | locus YPL078C, strain atp4, active compounds read low 1 | locus YPL106C, strain sse1, active compounds read low 1.02 | locus YPL240C, strain hsp82, active compounds read low 1.04 | locus YPL256C, strain CLN2, active compounds read low 1.12
